{
  "source": "PubChem BioAssay (NCI)",
  "note": "This is part of a sample that, as a whole, favours compounds with a hit. Of some 83,000 tested, about 20% had one in any assay.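 Values shown are percent growth following 48 h exposure of cells in 96-well plates to a single concentration of compound; below 10 was considered active.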 A number with no mark means an inactive call. Calls of active or inactive are those of the source.",
  "data": [
    {"tested_on": "OVCAR-5 ovarian", "assay": "NCI-60 one-dose screen, 48 h (100 = growth as untreated, 0 = no growth, -100 = all killed)", "settings": "10 µM unless noted", "method": "Growth inhibition of the OVCAR-5 human tumor cell line is measured as a screen for anti-cancer activity. Cells are grown in 96 well plates and exposed to the test compound for 48 hours. Compounds are tested at a single concentration, which is 10^-5 M for most compounds. The reported endpoint is percent growth (GI% or GIPRCNT), where numbers from 0 - 100% represent growth inhibition, and numbers from -100% - 0 represent cell death. For example, a value of 40 represents 60% growth inhibition. A value of 0 means no net growth occurred over the course of the experiment. A value of -40 indicates 40% of cells at the beginning of the experiment died by the end of the experiment. A value of -100 means all cells are dead at the end of the experiment.\nNCI-60 Human Tumor Cell Lines Screen was performed using the standard one-dose NCI protocol, which is described in more detail at https://dtp.cancer.gov/discovery_development/nci-60/default.htm.\nCompounds with GIPRCNT values below 10 were considered active. Activity score was based on GIPRCNT using the following formula: […]\nScore is 0 for GIPRCNT values of 100 or above, 50 for GIPRCNT values of 0, and 100 for GIPRCNT values of -100.", "values": [
      {"smiles": "O=C(Nc1ccc(Nc2ncccn2)cc1)NC1C=c2ccccc2=CC1", "note": "(stereo not given)", "growth": "108%"},
      {"smiles": "CCOC(=O)N1CCc2c(sc3nc4nc[nH]n4c(=O)c23)C1", "growth": "110%"},
      {"smiles": "CCN(CC)CCCC(C)Nc1cc(-c2cccc(OC(F)(F)F)c2)nc2ccc(N3CCCC3)cc12", "note": "(stereo not given)", "growth": "31.1%"},
      {"smiles": "NC(=S)N/N=C/c1ccc(OC(=O)COc2cc(Cl)c(Cl)cc2Cl)cn1", "growth": "115%"},
      {"smiles": "c1ccc(N2N=C(c3cccc(Nc4ccncc4)c3)CC2c2ccc3c(c2)OCO3)cc1", "note": "(stereo not given)", "growth": "43.7%"},
      {"smiles": "O=C1c2cccnc2C(=O)c2nc3cc(N4CCN(C5CC5)CC4)ccc3nc21", "growth": "-82.3% (active)"},
      {"smiles": "COc1cc(COC(=O)CCCCC[P+](c2ccccc2)(c2ccccc2)c2ccccc2)c(OC)c2c1OCO2", "growth": "76.9%"},
      {"smiles": "O=C(Nc1nc(-c2ccccc2Cl)cs1)c1cc(-c2ccccc2)nc2ccc(Cl)cc12", "growth": "93.2%"},
      {"smiles": "COc1cc(CNC(=O)CCCCC[P+](c2ccccc2)(c2ccccc2)c2ccccc2)c(OC)c2c1OCO2", "growth": "99.5%"},
      {"smiles": "C#CC(=O)Nc1cccc(Nc2nc3c(c(NCc4ccccc4)n2)CCCC3)c1", "growth": "-45% (active)"},
      {"smiles": "C#CCn1cc(C=C2C(=O)NC(=S)NC2=O)c2cc(Cl)ccc21", "growth": "56.9%"},
      {"smiles": "O=C(N/N=C/c1ccc(F)cc1)c1ccccc1Nc1cccc(C(F)(F)F)c1", "growth": "104%"},
      {"smiles": "CCCCCCCCCCCCCCCCCCOc1ccccc1N", "growth": "101%"},
      {"smiles": "COc1ccc(C(=O)/C=C/c2cn(Cc3ccc(Cl)cc3)c3ccccc23)cc1", "growth": "13.4%"},
      {"smiles": "CC(=O)N1N=C(c2cccc(Nc3ccncc3)c2)CC1c1ccc2c(c1)OCO2", "note": "(stereo not given)", "growth": "94.1%"},
      {"smiles": "COc1cc2nc(-c3ccc(C(F)(F)F)cc3)cc(OCCN3CCCC3)c2cc1OC", "growth": "67.6%"},
      {"smiles": "CCOC(=O)N1CCN(CCCCl)CC1", "growth": "93.3%"},
      {"smiles": "O=C(Cc1ccc(/C=C/C(=O)c2ncc[nH]2)cc1)Nc1ccc(C(F)(F)F)cc1", "growth": "78.9%"},
      {"smiles": "CN(C)c1ccc(-c2c(C#N)c(N)n3nc(N)c(C#N)c3c2C#N)cc1", "growth": "63.7%"},
      {"smiles": "Cc1cccc(Oc2ccc(Nc3ncnc4ccc(NC(=O)CN(C)C)cc34)cc2Cl)c1", "growth": "60.9%"},
      {"smiles": "CCNNC(=O)[C@@H]1[C@H](c2cc(OC)c(OC)c(OC)c2)c2cc3c(cc2[C@H](O)[C@H]1CO)OCO3", "growth": "33.6%"},
      {"smiles": "COc1cc(NCCN(CC(C)C)C2CCCC2)c2ncccc2c1", "growth": "96.4%"},
      {"smiles": "COc1cc(OC)cc(C2C3=C(COC3=O)Nc3cc(OC)ccc32)c1", "note": "(stereo not given)", "growth": "39.5%"},
      {"smiles": "O=C(OCc1nc2nc(Cl)nc(N3CCOCC3)c2[nH]1)n1ccnc1", "growth": "22.3%"},
      {"smiles": "Nc1cc(N)c2cccnc2c1O", "growth": "96%"},
      {"smiles": "CCCCCCCCCCCCCCCC(=O)OC[C@@]1(O)C[C@@]23CC[C@@H]4C(C)(C)[C@H](O)CC[C@@]4(C)[C@@H]2CC[C@H]1C3", "growth": "106%"},
      {"smiles": "Cc1ccc(C2C3CC4CCCCC4N3[C@@]3(C(=O)Nc4cc(Cl)ccc43)C2C(=O)c2nc3ccccc3[nH]2)cc1", "note": "(stereo not given in full)", "growth": "49%"},
      {"smiles": "COc1ccccc1C(C[N+](=O)[O-])c1c(-c2ccccc2)[nH]c2cc(C)ccc12", "note": "(stereo not given)", "growth": "89.5%"},
      {"smiles": "Cc1ccc(-c2c(Br)c(OC(=O)CO[C@@H]3C[C@H](C)CC[C@H]3C(C)C)c(-c3ccc(C)cc3C)c(Br)c2OC(=O)CO[C@H]2C[C@@H](C)CC[C@@H]2C(C)C)c(C)c1", "growth": "102%"},
      {"smiles": "CS(=O)(=O)OCCN(CCOS(C)(=O)=O)c1ccc(/C=N/Nc2ccc([N+](=O)[O-])cc2[N+](=O)[O-])cc1", "growth": "97.8%"},
      {"smiles": "NC(=O)c1cccc(-c2cc(C(N)=O)ccc2Cl)c1", "growth": "51.3%"},
      {"smiles": "Cn1ncc2c(Nc3ccccc3Cl)nc(Cl)nc21", "growth": "96.4%"},
      {"smiles": "O=C(N=Nc1c(O)[nH]c2ccc(F)cc12)c1cc2ccccc2[nH]1", "growth": "103%"},
      {"smiles": "COc1ccc(-c2cnc(N)nc2-c2ccc(OC)cc2O)cc1", "growth": "102%"},
      {"smiles": "COc1ccc(C(O)c2cc3c(N)c(C(=O)Nc4ccccc4)sc3nc2C)cc1", "note": "(stereo not given)", "growth": "27.1%"},
      {"smiles": "COc1cc(C2NC(c3cc(OC)c(OC)c(OC)c3)C(C#N)(C#N)C2(C#N)C#N)cc(OC)c1OC", "note": "(stereo not given)", "growth": "96.4%"},
      {"smiles": "COc1ccc(C2CC(c3cccc(Nc4ccncc4)c3)=NN2c2ccccc2)cc1", "note": "(stereo not given)", "growth": "79.7%"},
      {"smiles": "O=C(CN1CCOCC1)Nc1ccc2ncnc(Nc3ccc(Oc4cccc(F)c4)c(Cl)c3)c2c1", "growth": "68.7%"},
      {"smiles": "O=C(OC(OC(=O)c1cc(Cl)cc(Cl)c1)c1cccc2ccccc12)c1ccccc1", "note": "(stereo not given)", "growth": "105%"},
      {"smiles": "COc1ccc(-c2nc(SC(C)C)nc(NNC(N)=O)c2C#N)cc1", "growth": "85.6%"}
    ]}
  ]
}
